# Test results taken from ChEMBL document CHEMBL3988442, “University of Dundee, Small-Polar-MMV Screening Library” (2021).
# Hit rate of the full screen: of about 48,000 compounds, about 13,000 (27%) showed an effect of 50% or more. The list shows a part of the results.
# System: Wolbachia pipientis
# Experiment: Anti-Wolbachia Cell-Based Screen
# Format: functional
# Parameters: scale not given: in the data most compounds retested in dose-response had high values
# Details: 5 µM
row,SMILES,Percent Effect [%]
1,O=S(=O)(NC[C@H]1C[C@@H]2CCN1C[C@@H]2CN1CCCCC1)c1ccccc1,-3.393
2,Cl.O=C(C1CC1)N1CC2(CCNCC2)C1,-2.925
3,COc1cccc(CC(=O)N2CCCSCC2CN2CCCC2)c1 (stereo not given),23.31
4,FC(F)(F)c1cc(-c2cccs2)nc(N2CCN3CCCC3C2)n1 (stereo not given),58.5
5,CO[C@H]1CCN(c2ncc(F)cn2)[C@@H]2CN(Cc3ccco3)C[C@H]12.O=C(O)C(F)(F)F.O=C(O)C(F)(F)F,23.38
6,O=C(O)C(F)(F)F.O=C(O)C(F)(F)F.c1ccc(CN2C[C@H]3CCC[C@@]3(COCC3CCOCC3)C2)nc1,5.827
7,O=C(Cc1ccncc1)N1C[C@H]2CC[C@@H]1CN(Cc1cccnc1)C2,-14.3
8,COc1ccc(CC(=O)N2CCN(Cc3ccco3)C[C@H]2C)cc1OC,147.8
9,COc1ccc(CC(=O)N2CCN(Cc3ccco3)C[C@@H]2C)cc1OC,120.6
10,CNC(=O)[C@H]1C[C@H]2OCC[C@H]2N(CC2CC2)C1.O=C(O)C(F)(F)F,-3.474
11,CNC(=O)[C@H]1C[C@@H]2CN(C(=O)c3ccc(C)nc3)C[C@@H]2N1C(C)C.O=C(O)C(F)(F)F.O=C(O)C(F)(F)F,4.326
12,O=C(O)C(F)(F)F.c1cncc(N2CCO[C@H]3CN(CC4CCOC4)C[C@H]32)c1 (stereo not given in full),94.42
13,O=S1(=O)CCC(n2cc(C3=CCN(CCN4CCCCC4)CC3)cn2)C1 (stereo not given),5.738
14,COc1ccc(CCNCc2ccco2)cc1OC,-22.25
15,CC(C)N1CCCC(Cc2nccnc2Cl)C1 (stereo not given),102.4
16,CCN(CCN1CCCCCC1)C(=O)COc1cccnc1,-15.49
17,CCS(=O)(=O)N1CCc2c(COC)cncc2C1,85.06
18,Fc1cnc(N2CCO[C@H]3CN(CC4CCOC4)C[C@H]32)nc1 (stereo not given in full),71.68
19,O=C(O)C(F)(F)F.O=C(O)C(F)(F)F.c1cncc(OC[C@@]23CCC[C@@H]2CN(C2CCOCC2)C3)c1,96.07
20,CS(=O)(=O)N1CCO[C@@H]2CN(Cc3ccncc3)C[C@@H]2C1.O=C(O)C(F)(F)F.O=C(O)C(F)(F)F,13.84
21,CC(C)CCN1C[C@@H]2OCCN(c3ncc(F)cn3)[C@@H]2C1.O=C(O)C(F)(F)F,92
22,CC(C)NC(=O)c1ccc2c(c1)C1(CCN(C)CC1)C(=O)N2.O=C(O)C(F)(F)F,109.7
23,c1ccc(CN2CCN3C[C@H](Oc4cccnc4)C[C@H]3C2)nc1,-1.108

row,SMILES,Percent Effect [%]
1,COCc1cn(C[C@H]2C[C@@H]3CCN2C[C@@H]3C(=O)N2CCOCC2)nn1,-6.421
2,COCc1cncc2c1CCN(Cc1cccnc1)C2,101.9
3,COc1cccc(Cn2cc(C3=CCN(CCO)CC3)cn2)c1,104.2
4,CC(C)NC(=O)N1CCOC2(CNC2)C1,2.797
5,CC(C)NC(=O)N1CCOC2(CCNCC2)C1,-2.285
6,O=C(C1CCCC1)N1C[C@@H]2CCNC[C@@H]21,-32.69
7,Cc1ccc(N2C[C@@H]3OCCN(Cc4c(C)noc4C)[C@@H]3C2)nn1,99.73
8,O=C(O)C(F)(F)F.O=C(O)C(F)(F)F.O=S(=O)(c1cccnc1)N1C[C@@H]2COC[C@]2(CN2CCOCC2)C1,-9.184
9,Cc1ccc(CN2CCC3(CC2)C(=O)N(C)c2ccccc23)s1.O=C(O)C(F)(F)F,-4.693
10,CNC(=O)c1ccc2c(c1)C1(CCN(C(C)C)CC1)C(=O)N2.O=C(O)C(F)(F)F,95.47
11,CC1(C)C(C(=O)NCCC2CN(Cc3c[nH]cn3)CCO2)C1(C)C (stereo not given),-1.625
12,COCCN1CCN(S(=O)(=O)C2CC2)Cc2cccnc21,114
13,COCCN1C(=O)C2(CCN(CC3CC3)CC2)c2ccccc21.O=C(O)C(F)(F)F,100.2
14,Fc1ccccc1CN1C[C@@H]2OCCN(c3ncccn3)[C@@H]2C1,1.64
15,COc1ccc(CC(=O)N2CCN(Cc3ccco3)C[C@@H]2C)cc1,137.5
16,Cn1cncc1CN1C[C@@H]2OCCN(c3ncccn3)[C@@H]2C1.O=C(O)C(F)(F)F,-0.0713
17,FC1(F)CCNCC12CCN(c1ncccn1)C2 (stereo not given),-1.09
18,CC(C)CCN1CCC2(CNS(=O)(=O)c3cccnc3O2)C1 (stereo not given),113.8
19,CCN1C(=O)C2(CCN(CCN(C)C)CC2)c2ccccc21.O=C(O)C(F)(F)F.O=C(O)C(F)(F)F,97.23
20,Cn1ccnc1CN1CCC2(CC(=O)N(c3ccccn3)C2)C1.O=C(O)C(F)(F)F.O=C(O)C(F)(F)F (stereo not given),-3.39
21,CC(C)c1cc(N2CCC3(CCN(C)C3)C2)ncn1 (stereo not given),-5.942
22,Cl.O=C(C1CCCCC1)N1CC2(CCNCC2)C1,-23.98
